Where “and” joins values, the source holds several entries; their conditions need not be identical. Identical values can stand only once. Inconclusive results are not listed. Calls of active or inactive are those of the source. Unless noted, calls come from the whole dose curve; as a rule, active = well fitted curve in the direction sought with a large enough effect; inconclusive = small, poorly fitted or top-dose-only effect, or another doubt; inactive = no such curve, though single readings can be large; an effect the other way counts as inactive or inconclusive.
What was measured:
[1] = system: MKL-2; assay: qHTS assay to identify novel small-molecules to repurpose for Merkel cell carcinoma treatment (AID 1296009); settings: MCC and control cell lines, CellTiter-Glo viability, 72 h; series mostly up to 46 µM; note: % is set by controls: 0 for no effect and ±100 for the full control effect; nearly all actives have a fitted effect of over 60% in size
Procedure, shortened: (§1)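 Cell viability, measured as CellTiter-Glo luminescence, was normalized between DMSO and no-cell wells. The cells had been exposed to 8- or 11-point compound dilutions for 72 hr at 37 degree celsius.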

[2] = system: UISO; assay: as above; settings: MCC and control cell lines, CellTiter-Glo viability, 72 h; series mostly up to 46 µM
Procedure, shortened: as §1

[3] = system: WaGa; assay: as above; settings: MCC and control cell lines, CellTiter-Glo viability, 72 h; series mostly up to 46 µM
Procedure, shortened: as §1

[4] = system: C33A; assay: Primary qHTS to identify gynecologic anti-cancer compounds using libraries of approved drugs and bioactive compounds (AID 1345084); settings: Gynecologic cancer cell panel viability, ATPlite luminescence, 48 h; series mostly up to 57.5 µM; note: nearly all actives have a fitted effect of over 55% in size; note: potency is the fitted concentration of half-maximal effect
Procedure, shortened: (§2)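 Cells, 1,000 per well, were allowed to settle for 16 h at 37 C before compound addition. Five concentrations were tested for 48 h, and viability was read by ATPlite luminescence after 15 min at room temperature.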

[5] = system: CAOV3; assay: as above; settings: Gynecologic cancer cell panel viability, ATPlite luminescence, 48 h; series mostly up to 57.5 µM
Procedure, shortened: as §2

[6] = system: CASKI; assay: as above; settings: Gynecologic cancer cell panel viability, ATPlite luminescence, 48 h; series mostly up to 57.5 µM
Procedure, shortened: as §2

[7] = system: Es-2; assay: as above; settings: Gynecologic cancer cell panel viability, ATPlite luminescence, 48 h; series mostly up to 57.5 µM
Procedure, shortened: as §2

[8] = system: HeLa; assay: as above; settings: Gynecologic cancer cell panel viability, ATPlite luminescence, 48 h; series mostly up to 57.5 µM
Procedure, shortened: as §2

[9] = system: Hek293T; assay: as above; settings: Gynecologic cancer cell panel viability, ATPlite luminescence, 48 h, control line for the selectivity index; series mostly up to 57.5 µM
Procedure, shortened: as §2

[10] = system: JEG-3; assay: as above; settings: Gynecologic cancer cell panel viability, ATPlite luminescence, 48 h; series mostly up to 57.5 µM
Procedure, shortened: as §2

[11] = system: OV90; assay: as above; settings: Gynecologic cancer cell panel viability, ATPlite luminescence, 48 h; series mostly up to 57.5 µM
Procedure, shortened: as §2

[12] = system: PA-1; assay: as above; settings: Gynecologic cancer cell panel viability, ATPlite luminescence, 48 h; series mostly up to 57.5 µM
Procedure, shortened: as §2

[13] = system: SKOV3; assay: as above; settings: Gynecologic cancer cell panel viability, ATPlite luminescence, 48 h; series mostly up to 57.5 µM
Procedure, shortened: as §2

[14] = system: Tov-21-G; assay: as above; settings: Gynecologic cancer cell panel viability, ATPlite luminescence, 48 h; series mostly up to 57.5 µM
Procedure, shortened: as §2

[15] = system: Tov112D; assay: as above; settings: Gynecologic cancer cell panel viability, ATPlite luminescence, 48 h; series mostly up to 57.5 µM
Procedure, shortened: as §2

[16] = Drug repurposing screens with cells derived from glioblastoma tumor samples (AID 1345199); settings: GBM patient neurospheres viability, ATP luminescence, 48 h; note: nearly all actives have a fitted effect of over 40% in size; note: potency is the fitted concentration of half-maximal effect; for activity, negative = cell killing: % is set by controls: 0 for no effect and ±100 for the full control effect
Procedure, shortened: (§3)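 Primary testing used CD133+ neurospheres from four GBM patients, seven concentrations, 48 h exposure and ATP-based viability; confirmation added three slower-growing patient lines.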

[17] = system: astro; assay: as above; settings: viability, ATP luminescence, 48 h; series mostly up to 45.9 µM
Procedure, shortened: as §3

[18] = target: Nuclear receptor subfamily 1 group I member 2 (Rattus norvegicus) (UniProt Q9R1A7); assay: qHTS assay for small molecule activators of the rat pregnane X receptor (rPXR) signaling pathway (AID 651751; call rule not given here; note: 0% is about no effect); settings: rPXR reporter cells, luciferase (One-Glo), 24 h
Chain of Nuclear receptor subfamily 1 group I member 2 (Rattus norvegicus) (Q9R1A7 whole entry, looked up): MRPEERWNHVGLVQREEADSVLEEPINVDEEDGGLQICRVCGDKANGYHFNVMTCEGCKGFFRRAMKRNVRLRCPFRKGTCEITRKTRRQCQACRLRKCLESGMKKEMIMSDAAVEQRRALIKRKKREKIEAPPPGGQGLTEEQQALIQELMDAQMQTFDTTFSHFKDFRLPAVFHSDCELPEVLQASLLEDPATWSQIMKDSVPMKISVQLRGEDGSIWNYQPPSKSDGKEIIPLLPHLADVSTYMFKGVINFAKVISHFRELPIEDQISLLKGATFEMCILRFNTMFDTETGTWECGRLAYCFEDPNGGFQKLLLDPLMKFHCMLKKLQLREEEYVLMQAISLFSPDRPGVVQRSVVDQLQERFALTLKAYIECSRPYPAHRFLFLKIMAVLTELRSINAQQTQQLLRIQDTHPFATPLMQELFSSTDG

[19] = qHTS assay for small molecule activators of the human pregnane X receptor (PXR) signaling pathway (AID 720659; call rule not given here; note: 0% is about no effect)
[20] = at 45.9 µM (top of the series), tumour line B
[21] = at 45.9 µM (top of the series), tumour line D
[22] = at 46 µM (top of the series), tumour line A
[23] = at 46.1 µM (top of the series), tumour line C

CCCC(=O)O[C@]1(C(=O)CO)CC[C@H]2[C@@H]3CCC4=CC(=O)CC[C@]4(C)[C@H]3[C@@H](O)C[C@@]21C
inactive: Potency [1] | Potency [2] | Potency [3] | Potency [4] | Potency [6] | Potency [7] | Potency [8] | Potency [9] | Potency [10] | Potency [11] | Potency [12] | Potency [13] | Potency [14] | Potency [15] | activity, negative = cell killing [16, 20] 1.95% | activity, negative = cell killing [16, 21] -21.3% | activity, negative = cell killing [16, 22] -2.7% | activity, negative = cell killing [16, 23] 6.32% | Potency [17]
active: Potency [5] 3.55 µM

CCCCN1CCCC1C(=O)Nc1c(C)cc(C)cc1C (centres undefined)
active: Potency ([16]; tumour line A) 22.4 µM
inactive: Potency [1] | Potency [2] | Potency [3] | Potency [4] | Potency [5] | Potency [6] | Potency [7] | Potency [8] | Potency [9] | Potency [10] | Potency [12] | Potency [13] | Potency [14] | Potency [15] | activity, negative = cell killing [16, 20] -5.63% | activity, negative = cell killing [16, 21] -4.43% | activity, negative = cell killing [16, 23] -15.9% | Potency [17]

C=CCc1ccc(O)c(OC)c1
inactive: Potency [1] | Potency [2] | Potency [3] | Potency [4] | Potency [5] | Potency [6] | Potency [7] | Potency [8] | Potency [9] | Potency [10] | Potency [11] | Potency [12] | Potency [14] | Potency [15] | activity, negative = cell killing [16, 20] -13.4% | activity, negative = cell killing [16, 21] 1.72% | activity, negative = cell killing [16, 22] -22.5% | activity, negative = cell killing [16, 23] 5.7% | Potency [17] | max response [18] -0.084% and 3.11% | outcome [19]

CCC(=O)c1c(O)cc(O)cc1O
inactive: Potency [1] | Potency [2] | Potency [3] | Potency [4] | Potency [6] | Potency [7] | Potency [8] | Potency [9] | Potency [10] | Potency [11] | Potency [12] | Potency [13] | Potency [14] | Potency [15] | activity, negative = cell killing [16, 20] -0.713% | activity, negative = cell killing [16, 21] -16.2% | activity, negative = cell killing [16, 23] -2.44% | Potency [17]

CNCC[C@@H](Oc1ccccc1C)c1ccccc1
inactive: Potency [1] | Potency [2] | Potency [3] | Potency [4] | Potency [5] | Potency [6] | Potency [8] | Potency [9] | Potency [10] | Potency [11] | Potency [12] | Potency [15] | Potency [17]

CN1CCC[C@@H]1c1cccnc1
inactive: Potency [1] | Potency [2] | Potency [3] | Potency [4] | Potency [6] | Potency [7] | Potency [8] | Potency [9] | Potency [10] | Potency [11] | Potency [12] | Potency [13] | Potency [14] | Potency [15] | activity, negative = cell killing [16, 20] -7.48% | activity, negative = cell killing [16, 21] -12.9% | activity, negative = cell killing [16, 22] -29.1% | activity, negative = cell killing [16, 23] -0.391%

— PubChem BioAssay (NCATS)
